# Assay results published in PubChem BioAssay (NCATS).
# Records with an inconclusive call do not appear. The source made the active and inactive calls. Calls come from the whole dose curve; as a rule, active = well fitted inhibition curve with a large enough effect; inconclusive = small, poorly fitted or top-dose-only effect; inactive = no such curve, though single readings can be large or run the other way.
# System: Zika virus NS2B-NS3 protease (linked construct)
# Experiment: Primary screen NINDS Rhodamine qHTS for Zika virus inhibitors (AID 1347160); note: nearly all actives have a fitted effect of over 55% in size
# Details: purified NS2B-NS3 protease, Rhodamine110 substrate fluorescence; series mostly up to 33.1 µM; activity change, negative = inhibition: at the top concentration
# Outline: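 Each compound, titrated, sat 15 min with 25 nM linked protease before 1.5 microM Rhodamine110 substrate went in. Fluorescence gain over the next 15 min, in pH 8.0 Tris with Tween 20, gave Hill-fitted curves.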
# % is set by controls: 0 for no effect and ±100 for the full control effect.
SMILES,"activity change, negative = inhibition",outcome
C=C(C)[C@@]1(O)C[C@@]2(C)C(=CC1=O)CC[C@@H](O)[C@@H]2C,44.3% [at 57.1 µM] (inactive),
NC(=O)NCCCC(NC(=O)Cc1ccccc1)C(=O)O (stereo unspecified),22% [at 57.1 µM] (inactive),
COC(=O)C1=CO[C@@H](O[C@@H]2O[C@H](CO)[C@@H](O)[C@H](O)[C@H]2O)[C@H]2[C@@H]1[C@H](O)C[C@]2(C)O,31.9% (inactive),
OCC1=C[C@@H](O)[C@@H]2C=CO[C@@H](O[C@@H]3O[C@H](CO)[C@@H](O)[C@H](O)[C@H]3O)[C@H]12,0.49% (inactive),
COC(=O)[C@H](Cc1ccc([N+](=O)[O-])cc1)NC(=O)c1cccc2ccccc12,,inactive
COc1cc(/C=C/C(=O)O[C@H]2C[C@@H]3C(C(=O)O)=CO[C@@H](O[C@@H]4O[C@H](CO)[C@@H](O)[C@H](O)[C@H]4O)[C@@H]3[C@H]2C)ccc1O,3.34% (inactive),
C/C=C/C1OC2=C(C(=O)OC2(C)O)C(O)C1O (stereo unspecified),5.13% [at 57.1 µM] (inactive),
Cc1c(O)cc2c(c1O)COC1(O)CCCOC21 (stereo unspecified),-26.7% [at 57.1 µM] (inactive),
CC(C)c1c(NC(=O)Nc2ccc(Cl)cc2)c(=O)n(-c2ccccc2)n1C,,inactive
CC1(C)CC[C@]2(C(=O)O[C@@H]3O[C@H](CO)[C@@H](O)[C@H](O)[C@H]3O)CC[C@]3(C)C(=CCC4[C@@]5(C)CC[C@H](O[C@@H]6O[C@H](C(=O)O)[C@@H](O[C@@H]7O[C@H](CO)[C@@H](O)[C@H](O)[C@H]7O)[C@H](O)[C@H]6O)C(C)(C)C5CC[C@]43C)C2C1 (stereo partly specified),-4.44% [at 15.1 µM] (inactive),
C/C=C(\C)C(=O)OC1CC2C(CC=C3CC(OC4CC(OC)C(OC5CC(OC)C(OC6CC(OC)C(OC7CC(OC)C(OC8CC(OC)C(OC9OC(CO)C(O)C(O)C9O)C(C)O8)C(C)O7)C(C)O6)C(C)O5)C(C)O4)CCC32C)C2(O)CCC(C(C)=O)C12C (stereo unspecified),-7.52% [at 10.7 µM] (inactive),
